Data from PubChem BioAssay (NCI).
About 79,000 compounds went through this panel and 15% of them were active in at least one assay; those are over-represented in the sample as a whole. The source made the active and inactive calls. Cut-off read from the data, not from the text of the source: active = growth inhibition above about 70%; inactive = the rest.

What was measured:
[1] = NCI Yeast Anticancer Drug Screen. Data for the rad52 strain (AID 147);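 note: 0% = growth of vehicle-treated control cultures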; details: S. cerevisiae rad52 mutant growth inhibition, hits give high values
How it was run: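 Here a repair-compromised yeast strain receives each compound; its growth is then quantified and normalised to vehicle-only controls.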

[2] = NCI Yeast Anticancer Drug Screen. Data for the wt1 strain (AID 149);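 note: 0% = growth of vehicle-treated wt1 cultures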; details: S. cerevisiae wt1 strain (SPY 50644) growth inhibition, hits give high values
How it was run: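 Readout: yeast growth inhibition, normalised to vehicle controls, in the wt1 strain exposed to test compounds.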

[3] = NCI Yeast Anticancer Drug Screen. Data for the rad50EPP+ strain (AID 151);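 note: 0% = growth of vehicle-treated control cultures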; details: S. cerevisiae rad50 mutant strain, hits give high values
How it was run: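 Read-out is yeast growth inhibition relative to vehicle; cells used were the rad50EPP+ strain.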

[4] = NCI Yeast Anticancer Drug Screen. Data for the mgt1 strain (AID 153); details: S. cerevisiae mgt1 mutant growth inhibition, hits give high values
How it was run: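 Measured: inhibition of mgt1 yeast growth by compound, normalized to vehicle-treated cultures.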

[5] = NCI Yeast Anticancer Drug Screen. Data for the rad50 strain (AID 155);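 note: 0% = growth of vehicle-only cultures of the same strain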; details: S. cerevisiae rad50 strain growth inhibition, hits give high values
How it was run: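 Compounds were tested on a yeast strain with an engineered DNA damage repair alteration; the reported value is growth inhibition normalised to vehicle treatment.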

[6] = NCI Yeast Anticancer Drug Screen. Data for the mec2-1 strain (AID 157); details: S. cerevisiae mec2-1 strain, hits give high values
How it was run: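 Using mec2-1 yeast: add compound, measure growth, express inhibition versus vehicle-treated cultures.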

[7] = NCI Yeast Anticancer Drug Screen. Data for the rad14 strain (AID 159);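 note: 0% = growth of vehicle-treated control cultures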; details: S. cerevisiae rad14 strain growth inhibition, hits give high values
How it was run: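 Compound-treated yeast with a defined DNA-repair lesion; growth inhibition normalised to vehicle-treated cultures.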

[8] = NCI Yeast Anticancer Drug Screen. Data for the sgs1 mgt1 strain (AID 161);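 note: 0% = growth of cultures given vehicle only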; details: S. cerevisiae sgs1 mgt1 strain, hits give high values
How it was run: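 Yeast cells carrying a defined DNA-repair defect were exposed to test compounds. Growth inhibition was measured relative to vehicle-treated controls.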

[9] = NCI Yeast Anticancer Drug Screen. Data for the CLN2oe strain (AID 163);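 note: 0% = growth of vehicle-only control cultures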; details: S. cerevisiae CLN2oe strain, hits give high values
How it was run: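 Whole-cell yeast growth assay. A strain engineered for altered cell-cycle control received compound, and inhibition relative to vehicle-treated cultures was recorded.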

[10] = NCI Yeast Anticancer Drug Screen. Data for the cln2 rad14 strain (AID 165);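 note: 0% = growth equal to vehicle treated cultures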; details: S. cerevisiae cln2 rad14 strain, hits give high values
How it was run: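 Yeast strain cln2 rad14, bearing defects in cell cycle control and DNA repair, serves as the test system; values reflect growth inhibition compared with vehicle.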

[11] = NCI Yeast Anticancer Drug Screen. Data for the bub3 strain (AID 167); details: S. cerevisiae bub3 mutant strain, hits give high values
How it was run: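 Growth of a checkpoint-deficient yeast mutant is measured after compound exposure. Values represent inhibition relative to vehicle.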

[12] = NCI Yeast Anticancer Drug Screen. Data for the wt2 strain (AID 169);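 note: 0% = growth of vehicle-treated yeast cultures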; details: S. cerevisiae wt2 strain growth inhibition, hits give high values
How it was run: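 Treated yeast vs. vehicle-treated yeast: growth inhibition determined.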

[13] = NCI Yeast Anticancer Drug Screen. Data for the mlh1 strain (AID 171);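 note: 0% = growth of vehicle-treated control cultures of the same strain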; details: S. cerevisiae mlh1 strain growth inhibition, hits give high values
How it was run: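 A yeast strain with a defined genetic lesion serves as the test organism. Cultures receive compound or vehicle, and growth is measured.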

[14] = NCI Yeast Anticancer Drug Screen. Data for the sgs1 strain (AID 173);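 note: 0% = growth of vehicle-only control cultures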; details: S. cerevisiae sgs1 mutant, hits give high values
How it was run: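 A genetically defined yeast mutant is incubated with the test compound, and its growth is compared to that of the same strain given vehicle.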

[15] = NCI Yeast Anticancer Drug Screen. Data for the mlh1 rad18 strain (AID 175); details: S. cerevisiae mlh1 rad18 strain growth inhibition, hits give high values
How it was run: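 Steps: expose repair-defective yeast to compound; measure growth; express inhibition against vehicle-treated controls.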

[16] = NCI Yeast Anticancer Drug Screen. Data for the rad18 strain (AID 177); details: S. cerevisiae rad18 mutant growth inhibition, hits give high values
How it was run: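 Measured value is growth inhibition of a yeast strain bearing a DNA repair alteration, referenced to vehicle-treated cells.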

[17] = at 5.0 µM (retest, dose inferred, filed as 0.5)
[18] = at 50.0 µM (retest, dose inferred, filed as 5.0)

Measured: growth inhibition

NCCNCCNc1ccc(NCCNCCN)c2c1C(=O)c1c(O)ccc(O)c1C2=O
inactive: [1]; at 1.2 µM 34% | [1]; at 3.7 µM 48% | [2]; at 1.2 µM -49% | [2]; at 3.7 µM -2% | [2]; at 11.0 µM -4% | [2]; at 33.0 µM 0% | [2]; at 100.0 µM 12% | [3]; at 1.2 µM 9% | [3]; at 3.7 µM 36% | [3]; at 11.0 µM 69% | [3]; at 100.0 µM 69% | [4]; at 1.2 µM -2% | [4]; at 3.7 µM 0% | [4]; at 11.0 µM 1% | [4]; at 33.0 µM 7% | [4]; at 100.0 µM 19% | [5]; at 1.2 µM 17% | [5]; at 3.7 µM 49% | [5]; [17] 20% | [5]; [18] 66% | [6]; at 1.2 µM 27% | [6]; at 3.7 µM 1% | [6]; [17] 0% | [6]; at 11.0 µM -7% | [6]; at 33.0 µM 11% | [6]; [18] 45% | [6]; at 50.0 µM 0.2% | [6]; at 100.0 µM 31% | [7]; at 1.2 µM -4% | [7]; at 3.7 µM -2% | [7]; at 11.0 µM 0% | [7]; at 33.0 µM 5% | [7]; at 100.0 µM 15% | [8]; [17] -6% | [8]; [18] 8% | [8]; at 50.0 µM 15.1% | [9]; at 1.2 µM -10% | [9]; at 3.7 µM -7% | [9]; at 11.0 µM -10% | [9]; at 33.0 µM -9% | [9]; at 100.0 µM 40% | [10]; [17] 32% | [10]; [18] 34% | [10]; at 50.0 µM 7% | [11]; at 1.2 µM -4% | [11]; at 3.7 µM -11% | [11]; [17] 20% | [11]; at 11.0 µM -10% | [11]; at 33.0 µM -8% | [11]; [18] -1% | [11]; at 50.0 µM -1.95% | [11]; at 100.0 µM 20% | [12]; at 1.2 µM -3% | [12]; at 3.7 µM -3% | [12]; at 11.0 µM -3% | [12]; at 33.0 µM 14% | [12]; at 100.0 µM 53% | [13]; at 1.2 µM 0% | [13]; at 3.7 µM -2% | [13]; at 11.0 µM -1% | [13]; at 33.0 µM -1% | [13]; at 100.0 µM 16% | [14]; at 1.2 µM 1% | [14]; at 3.7 µM 4% | [14]; at 11.0 µM 2% | [14]; at 33.0 µM 13% | [14]; at 100.0 µM 25% | [15]; [17] 11% | [15]; [18] 0% | [15]; at 50.0 µM 16.5% | [16]; at 1.2 µM 4% | [16]; at 3.7 µM 2% | [16]; at 11.0 µM 9% | [16]; at 33.0 µM 22% | [16]; at 100.0 µM 48%
active: [1]; at 11.0 µM 91% | [1]; at 33.0 µM 93% | [1]; at 100.0 µM 85% | [3]; at 33.0 µM 84% | [5]; at 11.0 µM 82% | [5]; at 33.0 µM 88% | [5]; at 50.0 µM 87.7% | [5]; at 100.0 µM 84%
